Here are results for 26 molecules from PubChem BioAssay (NCI).

The structures appear in SMILES notation. The panel holds about 83,000 compounds, 20% with a hit somewhere; the sample as a whole holds those more often.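 Single-concentration screen, 48 h exposure, 96-well plates. Endpoint: percent growth. Below 10 = active.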 A number with no mark means an inactive call. Calls of active or inactive are those of the source.

What all share (assay): NCI-60 one-dose screen, 48 h (100 = growth as untreated, 0 = no growth, -100 = all killed)
In one experiment the test system is T-47D breast. The following applies: 10 µM.
The subject of another experiment is BT-549 breast. The following applies: 10 µM unless noted.
For a further experiment, the system named is MDA-MB-435 melanoma. Particulars: 10 µM unless noted.
In the next experiment the test system is SW-620 colon. Particulars: 10 µM unless noted.
The test system of another experiment is MCF7 breast. Particulars: 10 µM unless noted.
The subject of a further experiment is HCT-116 colon. The following applies: 10 µM unless noted.
Another experiment has as its system KM12 colon. Particulars: 10 µM unless noted.
The test system of another experiment is HCC-2998 colon. The following applies: 10 µM unless noted.

As for `Cc1cc(=O)[nH]n1-c1cc(Cl)ccc1N`, the growth was 105% in the experiment with T-47D breast; 87.1% with BT-549 breast; 111% in the experiment on MDA-MB-435 melanoma; 113% in the experiment with SW-620 colon; 101% in the experiment on MCF7 breast; 95.6% in the experiment with HCT-116 colon. The growth in the experiment with KM12 colon is 119%.

Turning to `CC1(C)N=C(N)N=C(N)N1c1cccc(OCCOc2cccc([N+](=O)[O-])c2)c1`, the growth is 83.1% in the experiment with T-47D breast; 37.8% with BT-549 breast; 17.8% in the experiment on MDA-MB-435 melanoma; 48.6% in the experiment on SW-620 colon; 29% in the experiment on MCF7 breast; 10.9% in the experiment on HCT-116 colon. Besides, the growth in the experiment with KM12 colon was 22.2%.

In the case of `COc1ccc(-c2nn(-c3ccc(NC(=O)c4ccc(Cl)c(Cl)c4)cc3)cc2-c2ccncc2)cc1Cl`, the growth in the experiment with T-47D breast is 64.9%; with BT-549 breast, 42.8%; with MDA-MB-435 melanoma, 54.3%; in the experiment on SW-620 colon, 32.1%; in the experiment on MCF7 breast, 31.5%; in the experiment with HCT-116 colon, 23.2%. The growth in the experiment on KM12 colon was 5.24% (active).

Consider `COc1ccc(Sc2ccc3[nH]c(=O)nc(N)c3c2)cc1`, for which the growth was 94.3% in the experiment on T-47D breast; 98.9% with BT-549 breast; 99.8% with MDA-MB-435 melanoma; 101% in the experiment on SW-620 colon; 100% with MCF7 breast; 99.9% in the experiment on HCT-116 colon. Also, the growth in the experiment with KM12 colon was 108%.

Take `Clc1ccc2c(N3CCN(c4ccnc(NC5CCCCC5)n4)CC3)ccnc2c1`: the growth was 26.1% with T-47D breast; 71.1% in the experiment with BT-549 breast; 42.7% with MDA-MB-435 melanoma; 33.7% in the experiment with SW-620 colon; 26.5% in the experiment on MCF7 breast; 4.29% (active) with HCT-116 colon. The growth in the experiment on KM12 colon was 35.5%.

As to `COc1cc(/C=C2\C(=O)N(c3c(Cl)cccc3Cl)c3ccccc32)cc(OC)c1O`, the growth was 51.8% with T-47D breast; 33.4% in the experiment on BT-549 breast; 35.2% in the experiment on MDA-MB-435 melanoma; 31.4% in the experiment with SW-620 colon; 25.3% with MCF7 breast; 15.7% in the experiment with HCT-116 colon. Moreover, in the experiment on KM12 colon, the growth was 28.4%.

For the molecule `Cc1ccc2nc(NC(=O)CSC(=S)N3CCN(Cc4ccccc4)CC3)sc2c1`, the growth with T-47D breast was -32.5% (active); in the experiment with BT-549 breast it was -55.4% (active); in the experiment on MDA-MB-435 melanoma, -38.5% (active); in the experiment on SW-620 colon it was -84.7% (active); in the experiment on MCF7 breast, -71.2% (active); in the experiment on HCT-116 colon, -54.9% (active). For the same molecule, the growth in the experiment on KM12 colon was -92.7% (active).

Regarding `O=C1OCC2=C1C(c1ccc3c(c1)OCO3)CC(=O)N2c1cccc(Cl)c1` (stereo unspecified), the growth with T-47D breast was 103%; with BT-549 breast, 126%; in the experiment on MDA-MB-435 melanoma, 100%; with SW-620 colon it was 105%; in the experiment on MCF7 breast it was 86.7%; in the experiment on HCT-116 colon it was 114%. Further, the growth with KM12 colon is 101%.

For `COc1ccc(-c2[nH]ncc2Nc2cc(OC)c(OC)c(OC)c2)cc1`, the growth is 18% in the experiment with T-47D breast; 27.3% with BT-549 breast; -11.7% (active) with MDA-MB-435 melanoma; 32.4% in the experiment with SW-620 colon; 23.1% in the experiment with MCF7 breast; 35.5% in the experiment on HCT-116 colon. The growth in the experiment on KM12 colon was 32.5%.

Take `Oc1ccc2ccccc2c1C1NN=C(c2ccccc2)S1` (stereo unspecified): the growth is 20.7% in the experiment with T-47D breast; 19.5% in the experiment with BT-549 breast; 29.4% in the experiment on MDA-MB-435 melanoma; 40.4% in the experiment with SW-620 colon; 17.2% with MCF7 breast; 16% in the experiment on HCT-116 colon. Also, the growth in the experiment with KM12 colon was 23.3%.

With `Clc1ccc(Nc2nc(Nc3ccccc3)nc(Nc3ccc(-c4cc(-c5ccc(Cl)cc5)on4)cc3)n2)cc1`, the growth in the experiment with T-47D breast is 71.7%; in the experiment on MDA-MB-435 melanoma, 11.1%; in the experiment on SW-620 colon, 38.7%; in the experiment on MCF7 breast, 50%; in the experiment on HCT-116 colon it was 27.4%; with HCC-2998 colon, 56.4%. In addition, the growth in the experiment on KM12 colon was 56.9%.

On to `Oc1cccc(Nc2nc(-c3ccccn3)cs2)c1`, for which the growth with T-47D breast is 87.3%; with BT-549 breast it was 95.1%; with MDA-MB-435 melanoma, 105%; in the experiment with MCF7 breast it was 84.1%; in the experiment on HCT-116 colon, 97.1%; in the experiment on KM12 colon it was 103%.

Regarding `FC(F)(F)c1cc(CNc2ncc(Br)c(Cl)n2)cc(C(F)(F)F)c1`, the growth in the experiment with T-47D breast is 89.8%; with BT-549 breast, 83.7%; in the experiment with SW-620 colon it was 105%; in the experiment with MCF7 breast, 95.7%; in the experiment on HCT-116 colon, 90.2%; in the experiment on HCC-2998 colon, 102%. Moreover, in the experiment on KM12 colon, the growth is 105%.

As for `Nc1cc2[nH]c(=O)c3ccccc3c2cc1Br`, the growth with T-47D breast is 20.6%; in the experiment with MDA-MB-435 melanoma, 95.3%; in the experiment on SW-620 colon, 82.9%; with MCF7 breast it was 24.5%; in the experiment with HCT-116 colon, 77%; in the experiment with HCC-2998 colon, 69.5%. Besides, the growth with KM12 colon is 78.9%.

Consider `Cc1cc(=O)oc2c1ccc1oc(C(=O)c3ccccc3)c(C)c12`, for which the growth in the experiment on T-47D breast was 76.3%; with BT-549 breast, 101%; in the experiment with MDA-MB-435 melanoma, 95.8%; with SW-620 colon, 92.2%; with MCF7 breast, 69.4%; in the experiment with HCT-116 colon it was 83.5%. The growth with KM12 colon was 73.2%.

Take `COc1ccc(-c2csc3c2-n2cccc2C3=O)cc1O`: the growth with T-47D breast is 79.6%; in the experiment with BT-549 breast it was -26.2% (active); with MDA-MB-435 melanoma, -57.1% (active); in the experiment with SW-620 colon, 20.2%; with MCF7 breast it was 5.97% (active); with HCT-116 colon, -9.12% (active). For the same molecule, the growth with KM12 colon is -2.75% (active).

Turning to `O=C1C(Br)=C(c2ccccc2)C(=O)C(Br)=C1c1ccccc1`, the growth in the experiment with T-47D breast is 73.4%; in the experiment with BT-549 breast, 97.7%; in the experiment on MDA-MB-435 melanoma it was 91.4%; with SW-620 colon, 94.2%; with MCF7 breast, 92.6%; in the experiment with HCT-116 colon, 90.3%. Further, the growth in the experiment on KM12 colon was 102%.

With `CCOC(=O)C1=C(C)N2C(=NC3=C(CCCC/C3=C\c3ccccc3)C2c2ccccc2)S1` (stereo unspecified), the growth was 78.7% in the experiment on T-47D breast; 93.7% in the experiment with MDA-MB-435 melanoma; 101% in the experiment with SW-620 colon; 87.8% in the experiment with MCF7 breast; 96.3% in the experiment with HCT-116 colon; 94.9% with HCC-2998 colon. Besides, the growth with KM12 colon was 97.3%.

`O=C(NCc1cccnc1)c1ccc([N+](=O)[O-])o1`: the growth with T-47D breast was 57%; in the experiment on MDA-MB-435 melanoma, -19.9% (active); with SW-620 colon, -65.3% (active); in the experiment on MCF7 breast it was 13.9%; in the experiment on HCT-116 colon, -4.08% (active); in the experiment with HCC-2998 colon it was -97.6% (active). Further, the growth in the experiment with KM12 colon is 0.0106% (active).

As to `COc1ccc(-c2cc(=O)oc3c4c(ccc23)OCN(Cc2ccc(F)cc2)C4)cc1`, the growth with T-47D breast was 62.8%; with BT-549 breast, 66%; in the experiment with MDA-MB-435 melanoma, 59.6%; in the experiment with SW-620 colon, 66.2%; in the experiment with MCF7 breast it was 48.8%; in the experiment on HCT-116 colon it was 39.6%. The growth in the experiment with KM12 colon was 79.4%.

With `CCN(CC)CCCNc1ccc(C)c2sc3ccccc3c(=O)c12`, the growth with T-47D breast is 43.7%; in the experiment with BT-549 breast, 76.5%; with MDA-MB-435 melanoma, -85.7% (active); in the experiment on MCF7 breast, -67.1% (active); in the experiment with HCT-116 colon, 17.5%; with HCC-2998 colon, -49.2% (active). For the same molecule, in the experiment on KM12 colon, the growth is 33.2%.

As for `COc1ccc(/C=C2\CN(Cc3cn(CCCNc4ccnc5cc(Cl)ccc45)nn3)C/C(=C\c3ccc(OC)cc3)C2=O)cc1`, the growth with T-47D breast was 102%; in the experiment with MDA-MB-435 melanoma, 60.2%; in the experiment with SW-620 colon, 46.4%; with MCF7 breast it was 43.5%; with HCT-116 colon it was 44.5%; in the experiment on HCC-2998 colon it was 95.1%. Besides, the growth in the experiment with KM12 colon is 45.4%.

Take `Cc1nn(-c2ccccc2)c2nc3nc4c(c(N)c3c(-c3ccc(Cl)cc3)c12)CCC4`: the growth in the experiment with T-47D breast was 102%; in the experiment on MDA-MB-435 melanoma, 95.1%; with SW-620 colon, 50.8%; in the experiment on MCF7 breast, 87.5%; with HCT-116 colon it was 58.2%; in the experiment with HCC-2998 colon, 109%. Also, the growth in the experiment on KM12 colon is 96.6%.

Regarding `CCCCc1ccc(NC(=O)C(F)(F)F)cc1`, the growth in the experiment with T-47D breast was 87.1%; with BT-549 breast, 87.7%; in the experiment on MDA-MB-435 melanoma it was 102%; in the experiment on SW-620 colon, 101%; in the experiment with MCF7 breast, 108%; with HCT-116 colon, 106%. Further, the growth in the experiment on KM12 colon was 97.3%.

Consider `NC(=S)N/N=C1\c2ccccc2-c2c(F)c(F)c(F)c(F)c21`, for which the growth in the experiment with T-47D breast was 8.63% (active); in the experiment on MDA-MB-435 melanoma it was 99.6%; in the experiment with SW-620 colon, 59.8%; in the experiment on MCF7 breast, 28.7%; in the experiment with HCT-116 colon it was 5.16% (active); in the experiment on HCC-2998 colon, 90.1%. In the experiment with KM12 colon, the growth is 93.5%.

In the case of `N#Cc1ccc(C(F)(F)F)nc1N1CCC(C(=O)Nc2ccc(Cl)cc2)CC1`, the growth is 64.7% in the experiment with T-47D breast; 67.5% with MDA-MB-435 melanoma; 75.4% with SW-620 colon; 60% in the experiment with MCF7 breast; 41.3% in the experiment on HCT-116 colon; 68.7% in the experiment on HCC-2998 colon. In addition, in the experiment on KM12 colon, the growth is 91%.
